Eleven compounds from ChEMBL document CHEMBL3988442, “University of Dundee, Small-Polar-MMV Screening Library” (2021) can be followed below.

Holding throughout (parameters): scale not given: direction of the effect not stated beside the values
For assay [1], the target named is Protein translocase subunit SecA (Escherichia coli (strain K12)) (UniProt P10408). Description: Assay to Identify E. coli SecA ATPase Inhibitors. In kind it is functional. The conditions noted are these: 30 µM.
Assay [2] has as its target T1, Ubiquitin-activating enzyme e1, putative (Leishmania donovani (strain BPK282A1)) (UniProt E9BSI1).
T1 sequence (whole entry): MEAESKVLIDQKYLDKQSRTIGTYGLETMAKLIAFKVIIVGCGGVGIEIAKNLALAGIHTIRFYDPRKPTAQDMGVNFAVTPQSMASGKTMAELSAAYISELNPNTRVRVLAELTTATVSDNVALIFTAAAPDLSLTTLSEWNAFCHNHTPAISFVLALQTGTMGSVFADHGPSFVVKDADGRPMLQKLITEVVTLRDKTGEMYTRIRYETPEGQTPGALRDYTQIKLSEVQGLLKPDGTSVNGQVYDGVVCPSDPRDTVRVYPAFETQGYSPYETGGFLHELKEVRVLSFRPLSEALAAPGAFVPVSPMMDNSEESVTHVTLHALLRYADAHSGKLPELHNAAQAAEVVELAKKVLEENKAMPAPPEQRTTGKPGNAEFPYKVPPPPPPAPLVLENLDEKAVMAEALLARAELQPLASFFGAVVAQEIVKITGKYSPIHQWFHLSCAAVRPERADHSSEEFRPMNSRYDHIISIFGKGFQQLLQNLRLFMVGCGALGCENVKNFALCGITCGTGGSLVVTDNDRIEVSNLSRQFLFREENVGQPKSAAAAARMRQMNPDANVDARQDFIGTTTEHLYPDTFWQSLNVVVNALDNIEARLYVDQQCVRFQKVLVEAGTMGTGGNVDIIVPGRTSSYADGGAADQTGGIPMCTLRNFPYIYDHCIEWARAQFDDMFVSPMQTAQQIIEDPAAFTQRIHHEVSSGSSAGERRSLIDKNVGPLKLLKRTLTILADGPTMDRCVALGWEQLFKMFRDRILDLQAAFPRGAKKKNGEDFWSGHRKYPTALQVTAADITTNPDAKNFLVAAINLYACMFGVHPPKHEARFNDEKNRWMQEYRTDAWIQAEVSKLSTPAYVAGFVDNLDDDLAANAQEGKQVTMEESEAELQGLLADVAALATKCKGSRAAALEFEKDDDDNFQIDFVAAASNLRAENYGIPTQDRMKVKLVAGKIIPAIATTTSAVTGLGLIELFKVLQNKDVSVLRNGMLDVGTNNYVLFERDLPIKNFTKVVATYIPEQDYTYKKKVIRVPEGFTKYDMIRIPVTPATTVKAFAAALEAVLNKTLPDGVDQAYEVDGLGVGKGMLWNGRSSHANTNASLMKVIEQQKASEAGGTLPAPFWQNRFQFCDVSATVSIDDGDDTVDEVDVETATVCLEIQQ
Description: Leishmania donovani Ubiquitin Activating Enzyme (LdE1). In kind it is functional. The settings on record: 30 µM.

Assay [3] concerns the target AMP-activated protein kinase, AMPK (Homo sapiens) (UniProt P54646+O43741+P54619+Q9UGJ0+Q9Y478+Q13131+Q9UGI9). Description: AMP-dependent Kinase enzyme assay. An in vitro enzyme assay that detects ADP turnover that is directly proportional to AMPK activity. This uses naive AMPK that is activated during the assay with MK-8722. In kind it is functional. The conditions noted are these: 30 µM.

In assay [4] the target is Sialic acid-binding Ig-like lectin 9 (Homo sapiens) (UniProt Q9Y336). Description: Hs-Siglec9 ALPHAscreen SOP 20170721. The settings on record: 10 µM. Background: In Alpha technology, singlet oxygen from a donor bead excites a nearby acceptor bead.
In a further assay the test system is Trypanosoma cruzi. Description: Trypanosoma cruzi phosphomannomutase and mannose-1-phosphate guanylyltransferase assay. The settings on record: 10 µM. In kind it is functional.
In assay [5] the target is T2, Arginase-2, mitochondrial (Homo sapiens) (UniProt P78540).
T2 sequence (whole entry): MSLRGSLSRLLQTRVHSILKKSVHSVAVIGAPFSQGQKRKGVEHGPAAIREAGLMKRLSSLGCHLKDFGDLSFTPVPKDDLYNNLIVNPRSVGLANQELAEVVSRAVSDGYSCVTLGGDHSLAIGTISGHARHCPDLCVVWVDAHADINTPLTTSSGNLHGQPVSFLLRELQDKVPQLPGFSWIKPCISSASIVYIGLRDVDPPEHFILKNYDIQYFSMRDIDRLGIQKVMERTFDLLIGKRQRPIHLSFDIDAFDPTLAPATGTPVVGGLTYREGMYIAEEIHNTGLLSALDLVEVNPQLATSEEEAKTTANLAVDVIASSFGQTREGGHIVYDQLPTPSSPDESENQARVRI
Description: in vitro enzyme assay to detect the production of urea directly proportional to the activity of Arginase II. Also: in the data most compounds retested in dose-response had high values. The settings on record: 33.3 µM. In kind it is functional.

The target in assay [6] is T3, Proteasome subunit beta (Trypanosoma cruzi) (UniProt O96673).
T3 sequence (whole entry): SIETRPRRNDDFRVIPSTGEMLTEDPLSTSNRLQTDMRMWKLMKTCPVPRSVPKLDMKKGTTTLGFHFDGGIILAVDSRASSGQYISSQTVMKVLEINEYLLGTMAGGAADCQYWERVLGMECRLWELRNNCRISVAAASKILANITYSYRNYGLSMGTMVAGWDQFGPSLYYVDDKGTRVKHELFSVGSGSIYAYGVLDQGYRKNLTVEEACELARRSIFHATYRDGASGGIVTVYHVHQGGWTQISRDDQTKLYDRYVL
Description: Trypanosoma cruzi proteasome chymotrypsin-like activity (TcProtChymo) assay. Also: in the data most compounds retested in dose-response had high values. In kind it is functional. The settings on record: 9.37 µM.

For another assay, the species on record is Homo sapiens. Description: To identify inhibition of the IFN signalling (Jak-Stat) pathway via expression of an eGFP reporter gene under the control of an IFN-stimulated response element (ISRE) containing MxA promoter. The class given is functional. The settings on record: 30 µM.
In assay [7] the target is T4, Tyrosyl-tRNA synthetase, putative (Trypanosoma cruzi (strain CL Brener)) (UniProt Q4DSP6).
T4 sequence (whole entry): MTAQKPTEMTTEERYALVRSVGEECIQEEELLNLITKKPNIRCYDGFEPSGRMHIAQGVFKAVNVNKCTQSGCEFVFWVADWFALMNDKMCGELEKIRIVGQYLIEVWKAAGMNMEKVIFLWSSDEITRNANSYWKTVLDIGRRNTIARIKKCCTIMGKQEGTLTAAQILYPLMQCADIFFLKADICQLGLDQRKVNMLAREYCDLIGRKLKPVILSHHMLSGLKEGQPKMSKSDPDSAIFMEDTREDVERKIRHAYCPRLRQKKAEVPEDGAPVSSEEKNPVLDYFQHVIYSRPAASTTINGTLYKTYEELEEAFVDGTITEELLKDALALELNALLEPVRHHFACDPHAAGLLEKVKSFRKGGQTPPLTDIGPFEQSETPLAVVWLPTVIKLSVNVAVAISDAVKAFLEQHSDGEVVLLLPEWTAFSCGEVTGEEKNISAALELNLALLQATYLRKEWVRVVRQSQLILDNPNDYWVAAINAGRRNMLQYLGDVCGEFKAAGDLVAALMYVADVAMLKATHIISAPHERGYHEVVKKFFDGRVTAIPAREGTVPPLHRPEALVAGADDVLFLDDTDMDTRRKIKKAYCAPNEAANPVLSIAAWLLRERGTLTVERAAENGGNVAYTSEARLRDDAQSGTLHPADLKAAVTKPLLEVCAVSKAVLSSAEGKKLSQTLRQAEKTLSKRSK
As to the kind of experiment: Trypanosoma cruzi tyrosyl tRNA synthetase (TcYRS) _High Tyrosine SOP. Also: in the data most compounds retested in dose-response had high values. The conditions noted are these: 30 µM. In kind it is functional.

Assay [8] deals with T4, Tyrosyl-tRNA synthetase, putative (Trypanosoma cruzi (strain CL Brener)). As to the kind of experiment: Trypanosoma cruzi tyrosyl tRNA synthetase (TcYRS) SOP. In kind it is functional. The conditions noted are these: 30 µM.
The target of assay [9] is Chromo domain-containing protein 1 (Saccharomyces cerevisiae (strain ATCC 204508 / S288c) (Baker's yeast)) (UniProt P32657). As to the kind of experiment: ScCHD-1 Enzyme Inhibition Assay. Also: in the data most compounds retested in dose-response had high values. The class given is functional. The conditions noted are these: 30 µM.

For some of these results: Measured potencies and affinities stand elsewhere.

Sialic acid-binding Ig-like lectin 9 (Homo sapiens), sequence (Q9Y336 whole entry): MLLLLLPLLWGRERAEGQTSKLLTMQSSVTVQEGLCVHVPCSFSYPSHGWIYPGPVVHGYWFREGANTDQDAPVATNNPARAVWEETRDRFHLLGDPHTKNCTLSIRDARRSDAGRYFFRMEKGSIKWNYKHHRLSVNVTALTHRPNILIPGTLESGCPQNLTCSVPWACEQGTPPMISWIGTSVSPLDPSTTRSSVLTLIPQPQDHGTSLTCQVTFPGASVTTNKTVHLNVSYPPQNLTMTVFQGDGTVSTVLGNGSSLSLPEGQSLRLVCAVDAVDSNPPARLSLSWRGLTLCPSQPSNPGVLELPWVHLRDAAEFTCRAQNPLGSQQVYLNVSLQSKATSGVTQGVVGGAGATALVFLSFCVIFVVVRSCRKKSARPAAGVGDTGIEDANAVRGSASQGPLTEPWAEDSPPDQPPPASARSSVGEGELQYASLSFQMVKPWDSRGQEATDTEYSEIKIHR
Chromo domain-containing protein 1 (Saccharomyces cerevisiae (strain ATCC 204508 / S288c) (Baker's yeast)), sequence (P32657 whole entry, the tested form may be a part): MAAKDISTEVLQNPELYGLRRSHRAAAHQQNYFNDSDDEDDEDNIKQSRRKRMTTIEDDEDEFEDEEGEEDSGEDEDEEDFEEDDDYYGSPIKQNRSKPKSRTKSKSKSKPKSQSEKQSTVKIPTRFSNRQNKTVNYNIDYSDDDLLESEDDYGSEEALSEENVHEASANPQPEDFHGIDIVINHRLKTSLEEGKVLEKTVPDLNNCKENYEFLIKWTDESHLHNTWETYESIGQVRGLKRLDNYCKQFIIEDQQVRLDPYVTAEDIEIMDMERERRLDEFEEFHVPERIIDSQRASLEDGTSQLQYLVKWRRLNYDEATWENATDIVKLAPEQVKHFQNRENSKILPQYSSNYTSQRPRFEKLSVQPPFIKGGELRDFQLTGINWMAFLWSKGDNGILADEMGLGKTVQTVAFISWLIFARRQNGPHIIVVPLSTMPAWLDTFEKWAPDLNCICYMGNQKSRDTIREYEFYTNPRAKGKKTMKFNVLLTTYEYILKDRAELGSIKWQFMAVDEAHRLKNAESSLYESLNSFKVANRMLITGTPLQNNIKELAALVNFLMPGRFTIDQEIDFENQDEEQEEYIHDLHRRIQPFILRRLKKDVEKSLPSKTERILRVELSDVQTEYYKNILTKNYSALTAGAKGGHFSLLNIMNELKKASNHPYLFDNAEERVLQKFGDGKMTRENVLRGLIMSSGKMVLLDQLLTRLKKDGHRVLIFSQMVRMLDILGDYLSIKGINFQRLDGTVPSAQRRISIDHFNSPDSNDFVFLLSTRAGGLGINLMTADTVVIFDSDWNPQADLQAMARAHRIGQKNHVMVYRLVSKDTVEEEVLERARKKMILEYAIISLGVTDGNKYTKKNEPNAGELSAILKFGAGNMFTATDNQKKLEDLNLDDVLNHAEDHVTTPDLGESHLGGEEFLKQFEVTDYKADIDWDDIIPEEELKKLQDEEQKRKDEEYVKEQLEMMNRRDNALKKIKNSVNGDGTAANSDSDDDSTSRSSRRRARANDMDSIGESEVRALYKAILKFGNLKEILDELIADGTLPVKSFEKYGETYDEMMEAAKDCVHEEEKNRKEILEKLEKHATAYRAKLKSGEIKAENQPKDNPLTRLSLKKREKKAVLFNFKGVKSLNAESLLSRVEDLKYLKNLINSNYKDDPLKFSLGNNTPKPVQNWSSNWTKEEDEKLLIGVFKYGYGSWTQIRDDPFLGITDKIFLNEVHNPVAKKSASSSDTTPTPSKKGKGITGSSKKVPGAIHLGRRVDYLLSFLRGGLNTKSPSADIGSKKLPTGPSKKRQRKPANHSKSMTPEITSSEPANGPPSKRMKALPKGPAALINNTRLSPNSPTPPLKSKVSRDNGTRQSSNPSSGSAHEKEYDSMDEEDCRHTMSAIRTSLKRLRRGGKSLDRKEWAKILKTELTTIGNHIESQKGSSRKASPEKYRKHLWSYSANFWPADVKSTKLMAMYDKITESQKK
Protein translocase subunit SecA (Escherichia coli (strain K12)), sequence (P10408 whole entry): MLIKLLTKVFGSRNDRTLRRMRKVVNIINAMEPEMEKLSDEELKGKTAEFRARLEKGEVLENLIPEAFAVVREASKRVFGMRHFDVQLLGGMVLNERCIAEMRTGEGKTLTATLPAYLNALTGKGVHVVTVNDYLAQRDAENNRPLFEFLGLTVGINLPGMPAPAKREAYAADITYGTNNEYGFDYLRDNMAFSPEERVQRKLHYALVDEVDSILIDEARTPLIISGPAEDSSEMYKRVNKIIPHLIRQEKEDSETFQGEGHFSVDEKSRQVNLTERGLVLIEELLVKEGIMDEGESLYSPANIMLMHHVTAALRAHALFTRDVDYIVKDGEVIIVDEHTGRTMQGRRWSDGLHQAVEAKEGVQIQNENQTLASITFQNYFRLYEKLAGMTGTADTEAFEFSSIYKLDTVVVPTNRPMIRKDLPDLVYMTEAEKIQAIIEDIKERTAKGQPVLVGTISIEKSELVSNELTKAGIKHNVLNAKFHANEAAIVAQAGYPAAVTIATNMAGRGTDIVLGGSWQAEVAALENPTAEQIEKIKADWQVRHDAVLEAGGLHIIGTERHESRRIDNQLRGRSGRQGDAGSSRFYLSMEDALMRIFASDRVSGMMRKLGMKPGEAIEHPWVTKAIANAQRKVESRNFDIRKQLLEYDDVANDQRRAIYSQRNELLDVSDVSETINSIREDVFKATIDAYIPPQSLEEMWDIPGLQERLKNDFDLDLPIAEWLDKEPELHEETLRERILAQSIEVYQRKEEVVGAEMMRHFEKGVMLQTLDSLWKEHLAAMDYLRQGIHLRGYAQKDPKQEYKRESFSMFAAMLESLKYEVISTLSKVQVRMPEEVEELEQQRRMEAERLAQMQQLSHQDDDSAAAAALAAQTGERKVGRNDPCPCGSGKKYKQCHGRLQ

Turning to `O=C(CNCCn1cccn1)NCC1(c2ccccc2)CC1`, the Percent Effect is -0.0759% in assay [1]; -2.6% in assay [2]; 8.25% in [3]; 8.53% in assay [4]; 1.27% in the assay with Trypanosoma cruzi; 1.47% in assay [5]. The Percent Effect in assay [6] is -3.96%; in the assay filed under Homo sapiens, 7.94%; in [7], 3.81%; in assay [8], 7.06%; in [9], -6.43%.
As for `CCCC(C)(C)NC(=O)c1ccc(CC2CC(=O)NC2=O)cc1` (stereo unspecified), the Percent Effect in [1] is -8.33%; in assay [2], 8.22%; in assay [3], 6.89%; in [4], 23.9%; with Trypanosoma cruzi it was 3.53%; in assay [5] it was 2.27%. The Percent Effect in assay [6] is 15.1%; in the assay filed under Homo sapiens it was 13.9%; in assay [7], 3.23%; in [8], 10%; in [9], -5.88%.
`Cc1nn(C)c(C)c1C(=O)N1CCOCC1CC(=O)c1ccco1` (stereo unspecified): the Percent Effect is -2.08% in assay [1]; 0% in [2]; 5.49% in [3]; 5.37% in [4]; 4.19% in the assay with Trypanosoma cruzi; -8.28% in assay [5]. Further, the Percent Effect in assay [6] is -0.0959%; in the assay listed under Homo sapiens it was -9.68%; in assay [7], 0%; in assay [8], 7.79%; in assay [9], -0.43%.
With `CCN(C(=O)COC)C(c1cccnc1)c1ccc2c(c1)CCO2` (stereo unspecified), the Percent Effect in [1] was 2.93%; in assay [2] it was 2.74%; in [3], 0.259%; in [4] it was 5.98%; in the assay with Trypanosoma cruzi it was -8.13%; in assay [5] it was -1.2%. For the same compound, the Percent Effect is 19.8% in assay [6]; 5.88% in the assay filed under Homo sapiens; 9.38% in [7]; 11.1% in [8]; -1.24% in assay [9].
For `CCn1cc2c(n1)CN(CC1CC1)CC2COCC1CC1` (stereo unspecified), the Percent Effect in assay [1] was -2.46%; in assay [2] it was 10.7%; in assay [3], 4.51%; in assay [4], -3.73%; in the assay with Trypanosoma cruzi it was -1.77%; in [5] it was -5.36%. Also, the Percent Effect was 9.25% in assay [6]; -20.4% in the assay filed under Homo sapiens; 5.32% in [7]; 8.97% in assay [8]; -4.66% in [9].
As to `Cc1nnc(N2CCC(CS(N)(=O)=O)CC2)c(C#N)c1C`, the Percent Effect in assay [1] was -5.18%; in [2], 2.6%; in assay [3] it was -17.4%; in assay [4], -9.8%; with Trypanosoma cruzi it was 0.49%; in assay [5], -1.9%. Also, the Percent Effect in assay [6] is 16.1%; in the assay listed under Homo sapiens, 7.88%; in assay [7], 3.81%; in [8], 9.41%; in [9], -16.6%.
Regarding `Cc1ccsc1-c1nnc(C2CCN(Cc3ccc(F)cc3)CC2)o1`, the Percent Effect in assay [1] is -4.79%; in assay [2], -9.46%; in assay [3], 14.3%; in [4], 4.24%; with Trypanosoma cruzi, 7.31%; in [5] it was -4.87%. Moreover, the Percent Effect in assay [6] was 10.8%; in the assay filed under Homo sapiens, -11.7%; in assay [7] it was 3.23%; in assay [8], 3.9%; in [9], -15.5%.
Regarding `O=C(NCCCn1cccn1)C1(c2ccc(Br)cc2)CC1`, the Percent Effect is 0.127% in assay [1]; 8.22% in assay [2]; 12.9% in assay [3]; -1.49% in [4]; -3.13% with Trypanosoma cruzi; 2.73% in [5]. The Percent Effect was 10.1% in assay [6]; 8.94% in the assay filed under Homo sapiens; 4.3% in assay [7]; 10% in assay [8]; -4.29% in assay [9].
Turning to `COCCN1C(=O)CC(N2CCN(c3ccc(OC)cc3)CC2)C1=O` (stereo unspecified), the Percent Effect stood at 1.03% in assay [1]; 6.94% in [2]; 1.7% in [3]; 4.19% in assay [4]; 4.37% with Trypanosoma cruzi; 13.7% in assay [5]. The Percent Effect is 16.8% in assay [6]; -7.93% in the assay filed under Homo sapiens; 8.42% in assay [7]; 15.4% in assay [8]; -3.31% in assay [9].
With `O=C(O)c1cc2c(nc1O)CC(c1cccc(Cl)c1)CC2=O` (stereo unspecified), the Percent Effect was -6.48% in [1]; 1.33% in assay [2]; 28.2% in assay [3]; 2.46% in [4]; -5.7% in the assay on Trypanosoma cruzi; -6.16% in assay [5]. The Percent Effect in [6] was 7.21%; in the assay filed under Homo sapiens, 1.57%; in assay [7] it was 4.23%; in assay [8] it was 2.56%; in [9], -9.15%.
In the case of `COc1ccc(CN(C)[C@@H]2CN(C(=O)c3cccs3)C[C@H]2O)cc1`, the Percent Effect in assay [1] was -3.27%; in assay [2], 6.76%; in assay [3], 10.4%; in [4], 2.59%; in the assay with Trypanosoma cruzi, -6.13%; in assay [5], -2.09%. In addition, the Percent Effect was 10.6% in assay [6]; 15.6% in the assay listed under Homo sapiens; 5.38% in [7]; 9.09% in assay [8]; -9% in [9].
